Most compounds without a hit are left out; they make up all but 7% or so of the library.
IL1B secr inh: inflammasome signaling inhibition, IL-1 beta readout; THP-1 LPS/ATP IL-1B secretion, AlphaLISA, 16 h; active compounds read low; AID 743279; 360,000 compounds, 4.7% hits; activity change, % at 57.5 µM; in the data active means activity change below about -50%; inconclusive means mostly about -30% to -49%
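Secreted IL-1B measured by AlphaLISA bead assay after 16 h compound exposure of THP-1 cells; compounds (final up to 57.5 uM) added 1 h before LPS (250 ng/mL) and ATP (1.25 mM) stimulation; lower signal means less secretion.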
a7 integrin act: activates integrin-mediated alleviation for muscular dystrophy; Potency, µM (titrated, usually from 38.3 µM), most hits filed as activators; AID 624291; 350,000 compounds, 0.064% hits; alpha7betagal myoblasts, beta-gal FDG fluorescence, 48 h; further: nearly all actives have a fitted effect of over 60% in size
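Alpha7betagal+/- myoblasts (passage 13) were plated 16-24 hr, then exposed to compounds (1:260 dilution of DMSO stock) for 48 hours at 37C. After MPER lysis, β-galactosidase reporter activity was read as FDG fluorescence (ex 480/em 540) after 30 minutes.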
ATXN2 expr inh: ATXN2 expression inhibition; HEK-293 ATXN2-luciferase reporter, luminescence, 24 h; Potency, µM (series often up to 57 µM), most hits filed as inhibitors; 360,000 compounds, 0.72% hits; further: nearly all actives have a fitted effect of over 55% in size
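ATXN2-luciferase reporter cells (luciferase flanked by upstream and downstream ATXN2 gene portions) were treated 24 h at 37 °C with compounds at up to 57 uM. SteadyGlo luminescence gave expression; GF-AFC fluorescence gave viability.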
ATXN viability: cell viability loss in ATXN counter-screen; Potency, µM (series often up to 56.7 µM), usual class: cytotoxic; AID 651635; S2 cells (HEK-293 line with an ATXN2-luciferase reporter) viability, CellTiter-Fluor protease fluorescence, 24 h; 400,000 compounds, 0.49% hits; further: nearly all actives have a fitted effect of over 40% in size
D3 ag: agonists of human D3 dopamine receptor; P35462; max activation, %; 410,000 compounds, 0.58% hits; D3R DiscoveRx beta-arrestin cells, luminescence, 90 min; in the data active means max activation above about 30%
Target sequence (P35462 whole entry, looked up): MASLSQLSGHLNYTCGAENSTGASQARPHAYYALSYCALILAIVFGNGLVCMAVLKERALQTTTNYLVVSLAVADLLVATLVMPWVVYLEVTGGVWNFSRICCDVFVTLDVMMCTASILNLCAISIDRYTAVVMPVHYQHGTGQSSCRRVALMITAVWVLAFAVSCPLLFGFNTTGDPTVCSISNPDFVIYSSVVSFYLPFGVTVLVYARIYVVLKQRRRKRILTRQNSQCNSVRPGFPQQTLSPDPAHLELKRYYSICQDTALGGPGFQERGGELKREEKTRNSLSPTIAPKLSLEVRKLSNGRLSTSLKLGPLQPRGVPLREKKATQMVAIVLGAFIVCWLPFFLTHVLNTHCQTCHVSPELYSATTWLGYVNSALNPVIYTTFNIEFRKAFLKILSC
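Cells at 1500/well, incubated overnight, then treated with pinned compounds (dopamine as control) for 90 min at 37 degrees C. DiscoveRx reagent added for 30 - 60 minutes at room temperature; luminescence read.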
DRD3 antagonist: blocks the human D3 dopamine receptor; P35462; D3R cells, DiscoveRx beta-arrestin luminescence, antagonist mode; active compounds read low; max response, negative = inhibition, %; 360,000 compounds, 2.5% hits; AID 652054; in the data active means max response below about -50%; inconclusive means no clear call, values can overlap the other calls
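Cells plated overnight at 1500 cells/well, then exposed to library compounds with dopamine controls for 90 minutes at 37 degrees C. DiscoveRx reagent added for 30–60 minutes at room temperature; luminescence read, quantitative HTS format.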
Large screens that a line does not name were inactive. Unless noted, the call rests on the fitted dose curve; in most records, active means well fitted curve in the direction sought with a large enough effect; inconclusive means small, poorly fitted or top-dose-only effect, or another doubt; inactive means no such curve, though single readings can be large; an effect the other way counts as inactive or inconclusive.

CCc1nc2ccccc2c(C(=O)Oc2ccc(C(=O)OC)cc2)c1C	ATXN viability inconclusive
COc1ccc(Cc2nn3c(-c4cc(OC)c(OC)c(OC)c4)nnc3s2)cc1	none
O=C(Nc1ccccc1)Nc1cc([N+](=O)[O-])ccc1F	none
Cc1cc(C)nc(NC(=O)c2ccc([N+](=O)[O-])c(C)c2)n1	none
O=C1NC2(CCCC2)C(=O)N1CCS(=O)(=O)Oc1ccccc1	none (no result: ATXN2 expr inh)
CCN(CC)C(=O)/C(NC(=O)c1ccccc1)=C(/Sc1ncccn1)c1ccccc1	none
Cc1sc(NC(=O)Cc2ccc3c(c2)OCO3)nc1-c1ccc2c(c1)CCN2C(=O)c1ccccc1F	IL1B secr inh inconclusive
O=C(Nc1ccc(Br)cc1Br)C1CC(=O)N(Cc2ccccc2)C1 (stereo not drawn)	IL1B secr inh -56
CCN(c1ccccc1)S(=O)(=O)c1cccc(C(=O)NCC(c2ccco2)N2CCCC2)c1 (stereo not drawn)	DRD3 antagonist -58
Cc1ccc(Cl)cc1N1CCN(C(=O)COc2ccc3c(c2)CCC3)CC1	IL1B secr inh -72
Cc1nc2ccccc2c2oc(C(=O)NCCCN3CCCC(C)C3)cc12 (stereo not drawn)	ATXN viability inconclusive, DRD3 antagonist -77
CC(C)CC1(C)NC(=O)N(CC(=O)Nc2ccc3c(c2)CCC3)C1=O (stereo not drawn)	DRD3 antagonist -55
COc1cc2c(-c3cc(F)cc(F)c3)c(-c3ccsc3)oc(=O)c2cc1OC	none
CC(C)(C)n1nnnc1C(c1ccccc1)N1CCc2ccccc2C1 (stereo not drawn)	DRD3 antagonist inconclusive
O=C(Nc1nnc(-c2ccccc2Cl)o1)c1ccc(S(=O)(=O)N2CCCCCC2)cc1	ATXN2 expr inh inconclusive, ATXN viability inconclusive
COc1ccc(SCC(=O)Nc2ccc(N3CCN(C)CC3)c(F)c2)cc1	DRD3 antagonist -56.1
COc1ccccc1-c1cccc([C@@H]2C[C@H]3[C@H](CON3C)CN2Cc2ccccc2)c1	ATXN viability inconclusive
Cc1c2ccncc2cc2c1[nH]c1ccccc12	IL1B secr inh -96.5, ATXN2 expr inh inconclusive, ATXN viability inconclusive
CCOC(=O)/C(=N/O)C1=NC(C)(C)Cc2cc(C)c(C)cc21	IL1B secr inh -71.7
S=c1[nH]nc(-c2cc(-c3ccccc3)n[nH]2)n1/N=C/c1ccc(Br)s1	IL1B secr inh -96.7
CCOCCCNC(=O)C1CCC(CNS(=O)(=O)c2cccc3nsnc23)CC1 (stereo not drawn)	none
CC1CCCC(C)N1CCCNC(=O)c1ccc2c(c1)NC(=O)c1ccccc1S2 (stereo not drawn)	IL1B secr inh -71
O=C1c2[nH]nc(-c3ccccc3O)c2C(c2cccc(OCc3ccccc3)c2)N1CCO (stereo not drawn)	none (no result: IL1B secr inh, a7 integrin act, ATXN2 expr inh, ATXN viability, DRD3 antagonist)
CC(C)(C)[C@H]1COC(=O)[C@H](Cc2ccc(F)cc2)CC/C=C/C[C@@H](CC(=O)N[C@H](CO)Cc2ccccc2)C(=O)N1	none
CC1CN(C)C(C)CC1OC(=O)C(c1ccccc1)c1ccccc1 (stereo not drawn)	IL1B secr inh inconclusive
Cc1ccnc2c1ccc1ccccc12	none
O=C(/C=C/c1ccc(Cl)c([N+](=O)[O-])c1)Nc1cccc(NC(=O)c2ccco2)c1	IL1B secr inh -99 (no result: ATXN2 expr inh)
CC(CN1c2ccccc2Sc2ccccc21)N(C)C (stereo not drawn)	IL1B secr inh inconclusive, ATXN2 expr inh inconclusive, ATXN viability inconclusive, DRD3 antagonist -98 (no result: a7 integrin act)
O=C(Nc1ccccc1Cl)c1cccs1	none
CCOC(=O)C1=C(c2ccccc2)Nc2c(c(=O)n(C)c(=O)n2C)C1c1ccc(O)c(OC)c1 (stereo not drawn)	none
NS(=O)(=O)c1ccc(NC(=O)COC(=O)c2cc([N+](=O)[O-])ccc2Cl)cc1	IL1B secr inh -89.9, ATXN viability inconclusive
